Screening results: PubChem, several laboratories
The list is not random: actives were taken first. Their share in the collection is about 2.6%.
EWS-Fli block: EWS/Fli transcriptional activity inhibition; A673 NR0B1-luciferase reporter, viability-normalised; inhibition, % at 12.6 µM; 350,000 tested, 0.67% active;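 active = mean inhibition of at least 50% after viability correction, with every replicate also passing that limit; inconclusive = mean reaches 50% but only one of two replicates passes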;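 also: firefly luciferase signal divided by Alamar Blue viability fluorescence both relative to DMSO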
LGR2 inh: inhibitors of bursicon-induced Drosophila LGR2 receptor cAMP signaling. HEK293 LGR2, CRE-luciferase, bursicon-stimulated, 4 h. inhibition, % at 9.99 µM. 380,000 tested, 0.35% active. AID 720647;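 active = drop in luminescence signal, shown as inhibition above about 50% in the replicate tests, limit read from the data, passing the limit was not always enough; inconclusive = probably only some replicates passing the limit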;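 also: agonist challenge used bursicon conditioned medium at about half maximal strength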
TWEAK Fn14 block: TWEAK-Fn14 signaling inhibition | TWEAK-stimulated Fn14 reporter cells, luciferase luminescence, 8 h | inhibition, % at 10 µM | 360,000 tested, 2% active | AID 1159606; in the data active = inhibition above about 50%
TROY NFkB inh: inhibitors of TROY-dependent NF-kB signaling; AID 1347056; Q293 LMP1-TROYcd NF-kB luciferase reporter, 4 h; 360,000 tested, 0.98% active; inhibition, % at 10 µM;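 active = compounds whose plate-normalised and pattern-corrected inhibition of the luciferase reporter signal at the single screening dose is 50% or more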
LMP1 NFkB inh: Epstein-Barr LMP1 NF-kappaB reporter inhibition; 350,000 tested, 0.69% active; inhibition, % at 12.5 µM; LMP1-induced NF-kappaB luciferase reporter cells, luminescence; AID 504558; in the data active = inhibition above about 41%; inconclusive = no clear call, values can overlap the other calls;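 also: 0% = neutral control wells and 100% = reference inhibitor control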
An asterisk follows results filed as active; ? = inconclusive; / = no result given.

SMILES	EWS-Fli block	LGR2 inh	TWEAK Fn14 block	TROY NFkB inh	LMP1 NFkB inh
O=C(Nc1ccc(-c2cn3ccsc3n2)cc1)c1ccc(F)c(S(=O)(=O)N2CCOCC2)c1	/	/	58.8*	39.8	-14.2
Cn1c(N)c(C(=O)COC(=O)c2ccccc2C(=O)c2ccc(Cl)c([N+](=O)[O-])c2)c(=O)n(C)c1=O	/	/	87.7*	65.1*	1.7
COc1ccc(-c2cc(C(=O)Nc3cccc(O)c3)no2)cc1	69.1*	34.8	66.8*	30.5	4.4
O=S(=O)(Nc1c(S(=O)(=O)c2ccccc2)c2nc3ccccc3nc2n1C1CCCCC1)c1ccccc1	3.3	?	98.0*	64.3*	0.4
COc1ccc([Si](C)(C)[C@H]2[C@H](CCO)O[C@@]3(C(=O)N(Cc4ccc(N5CCOC5=O)cc4)c4ccccc43)[C@@H]2C)cc1	23.6	/	/	/	/
Cc1nnsc1NC(=O)OCc1ccc(C(C)(C)C)cc1	/	-26.0	56.0*	/	10.3
Cc1ccc(S(=O)(=O)N[C@@H]2CC[C@H](CCNC(=O)C3CC3)O[C@@H]2CO)cc1	2.0	5.2	/	/	/
Cn1nnnc1SCC(=O)N1c2ccccc2Sc2ccccc21	/	/	-10.9	11.4	0.6
CCCC#Cc1ccc([C@@H]2[C@H](CO)N3CCCCN(S(=O)(=O)CC)C[C@@H]23)cc1	/	9.6	/	/	/
C[C@@H]1CCCCO[C@H](CN(C)C(=O)CCCN(C)C)[C@H](C)CN([C@H](C)CO)C(=O)c2cc(NS(C)(=O)=O)ccc2O1	-2.1	-4.2	/	/	/
Cc1ccccc1NC(=O)CSc1nnc(-c2ccccc2)n1-c1ccccc1	/	/	-9.6	55.7*	0.3
Cc1cc(C)n(-c2ccc(C(=O)Nc3cccc(S(=O)(=O)N(C)C)c3)cc2)n1	6.7	-10.2	36.9	25.4	13.3
CN1C(=O)c2cc(NC(=O)c3cccc(C(F)(F)F)c3)ccc2OC[C@H]2O[C@H](CC(=O)NCCN3CCCC3)CC[C@@H]21	-1.7	-12.6	/	/	/
C[C@H]1CN([C@@H](C)CO)C(=O)c2cc(C#CC3CC3)cnc2O[C@H]1CN(C)Cc1ccccc1C(=O)O	1.1	16.2	/	/	/
COc1ccc(C(=O)N2CC(=O)Nc3ccccc32)cc1S(=O)(=O)N1CCOCC1	-3.6	-23.3	-2.1	-8.2	-8.7
O=[N+]([O-])c1ccc(Sc2ncccn2)c([N+](=O)[O-])c1	-11.9	/	54.4*	14.0	-10.6
CCCNC(=O)[C@@H]1[C@@H](CO)[C@@H]2Cn3c(ccc(C4=CCCC4)c3=O)[C@@H]2N1C(=O)C1CC1	1.1	1.9	/	/	/
CCCCC1CCC(c2nc(-c3ccccn3)no2)CC1 (configuration not stated)	/	/	55.5*	25.4	-9.3
COc1ccc(-c2cc(=O)c3cc(OC)ccc3o2)cc1	52.2*	2.1	64.5*	6.9	22.7
COc1ccc(NC(=O)Nc2nnc(-c3cccs3)s2)cc1	-98.4	-55.3	-33.0	-58.8	-38.1
Cc1ccc(-c2csc(=Nc3cccnc3)n2CCCN2CCCC2=O)cc1C	/	-3.8	-4.4	-15.4	2.6
S=C1Nc2ccccc2CS1	1.4	-4.7	11.7	-8.3	4.5
COc1ccc(S(=O)(=O)Nc2ccc3c(c2)C(=O)N([C@@H](C)CO)C[C@H](C)[C@@H](CN(C)C(=O)Nc2ccc4c(c2)OCO4)O3)cc1	-6.5	1.9	/	/	/
COc1ccc(Nc2cc(C)nc3ccc(C)cc23)cc1	2.5	7.0	-22.6	-12.2	4.6
O=C(Nc1ccccc1F)N[C@@H]1CC[C@@H](CCNS(=O)(=O)c2ccccc2)O[C@@H]1CO	-0.5	-14.7	/	/	/
SMILES	EWS-Fli block	LGR2 inh	TWEAK Fn14 block	TROY NFkB inh	LMP1 NFkB inh
CN(Cc1ccco1)c1ncnc2ccc(-c3ccc4c(ccn4C)c3)cc12	67.0*	-2.3	-3.5	0.4	19.2
O=C(Nc1ccc2oc(-c3ccccc3)nc2c1)c1ccc2c(c1)OCCO2	/	/	36.4	57.8*	7.6
O=S(=O)(Nc1cccc2ncccc12)c1cccs1	/	/	106.5*	65.1*	24.2
CC(C)C#Cc1cnc2c(c1)C(=O)N([C@H](C)CO)C[C@H](C)[C@H](CN(C)S(=O)(=O)c1cn(C)cn1)O2	2.6	-8.8	/	/	/
CC(=O)Nc1ccc2c(c1)OCCOCCOc1cc(NC(C)=O)ccc1OCCOCCOCCO2	6.8	-3.1	/	/	/
COCCNC(=O)C[C@@H]1CC[C@@H]2[C@H](COc3ccc(NC(=O)COC)cc3C(=O)N2C)O1	5.7	-10.2	/	/	/
Cc1cccc(NC(=S)N=Nc2c(O)[nH]c3ccccc23)c1	/	9.8	82.6*	-46.0	34.1
COc1ccc(C)cc1NC(=O)CNC(c1ccccc1)c1ccc(C)cc1 (configuration not stated)	54.8*	-8.1	22.2	18.3	16.7
O=C(c1ccco1)N1CCN(S(=O)(=O)c2c(Cl)cccc2Cl)CC1	4.5	12.1	92.1*	-11.3	8.4
CCC(=O)N1[C@H](CN(C)C(C)=O)[C@H](c2ccc(-c3cccnc3)cc2)[C@@H]1CO	-5.5	-4.6	/	/	/
Cc1ccc(Cl)cc1-c1cc(C(=O)NCc2cc(C(F)(F)F)cc(C(F)(F)F)c2)[nH]n1	-4.9	/	61.0*	42.5	/
CC1CC(Nc2ccccc2)c2ccccc2N1C(=O)c1ccccc1F (configuration not stated)	62.6*	20.5	26.8	15.1	14.8
COc1ccc(-c2csc3ncnc(N4CCN(c5cccc(OC)c5)CC4)c23)cc1	4.1	-9.0	54.2*	16.3	12.7
Cc1noc(C)c1S(=O)(=O)N(C)C[C@@H]1Oc2ccc(NS(=O)(=O)c3cn(C)cn3)cc2CC(=O)N([C@H](C)CO)C[C@H]1C	-11.0	-6.7	/	/	/
O=C(CCl)N1c2ccccc2SCC1c1ccccc1 (configuration not stated)	61.4*	6.2	7.7	10.7	9.4
C[C@@H]1CCCCO[C@H](CN(C)C(=O)Cc2ccccc2)[C@@H](C)CN([C@@H](C)CO)C(=O)c2cc(NS(=O)(=O)c3ccccc3)ccc2O1	9.6	-11.8	/	/	/
CCCCN(c1ccccc1)c1ncnc(N)c1[N+](=O)[O-]	-10.3	17.5	82.9*	36.4	46.5*
C[C@@H]1CN([C@@H](C)CO)C(=O)c2cc(NC(=O)C3CCCCC3)ccc2O[C@@H]1CN(C)C(=O)NC1CCCCC1	/	-18.3	/	/	/
CCOc1ccc(C(c2c(NC(=O)c3ccccc3)sc(C)c2C)N2CCN(C)CC2)cc1 (configuration not stated)	6.5	/	16.8	-11.1	2.5
COc1ccc(Nc2nc(-c3cccs3)nc3ccccc23)cc1S(=O)(=O)N1CCOCC1	3.0	16.1	97.3*	26.7	15.5
CCNC(=O)C[C@H]1CC[C@@H]2[C@@H](COc3ccc(NC(=O)Nc4ccccc4F)cc3C(=O)N2C)O1	-6.9	1.3	/	/	/
O=C(NC(=S)Nc1cccc(Cl)c1N1CCCCC1)c1ccc2c(c1)OCCO2	/	-15.0	71.0*	70.2*	-8.5
CC1(C)CC(NS(=O)(=O)c2ccc(F)cc2)CC(C)(C)N1	8.7	-11.6	3.2	13.3	43.4*
COc1ccc(/C=C2/SC(=S)NC2=O)cc1OCc1ccccc1	7.3	-7.7	-8.0	50.9*	0.4
Cc1ccc(CN(C)C[C@H]2OCc3cnnn3CCCC(=O)N([C@H](C)CO)C[C@H]2C)cc1	-2.1	3.0	/	/	/
